D3 ag = D3 dopamine receptor (human) agonism; max activation, %; D3R DiscoveRx beta-arrestin cells, luminescence, 90 min; 410,000 tested, 0.58% active; AID 652048; in the data active = max activation above about 30%; note: 0% is about no effect
Target sequence (P35462 whole entry, looked up): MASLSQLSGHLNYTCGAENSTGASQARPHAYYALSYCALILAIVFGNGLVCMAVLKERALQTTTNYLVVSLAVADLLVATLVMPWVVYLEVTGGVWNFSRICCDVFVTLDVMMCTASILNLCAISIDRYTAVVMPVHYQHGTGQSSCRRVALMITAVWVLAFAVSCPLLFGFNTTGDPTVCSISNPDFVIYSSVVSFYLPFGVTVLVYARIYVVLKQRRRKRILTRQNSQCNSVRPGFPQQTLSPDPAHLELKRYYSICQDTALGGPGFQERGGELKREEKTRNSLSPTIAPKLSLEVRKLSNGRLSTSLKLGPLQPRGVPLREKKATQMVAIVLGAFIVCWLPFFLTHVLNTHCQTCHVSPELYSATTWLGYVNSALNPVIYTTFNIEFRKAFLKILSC
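Cells at 1500/well, incubated overnight, then treated with pinned compounds (dopamine as control) for 90 min at 37 degrees C. DiscoveRx reagent added for 30 - 60 minutes at room temperature; luminescence read.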
Nrf2 ARE act = activates Nrf2 signaling; AREc32 ARE-luciferase reporter (MCF7-derived line), luminescence, 24 h; Potency, µM (doses to about 46.1 µM), without a hit: top-dose activation, hits mostly activators; 410,000 tested, 0.31% active; AID 624171; note: potency is the fitted concentration of half-maximal effect; % of control where 0% means no effect; nearly all actives have a fitted effect of over 65% in size
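ARE activation measured as luciferase luminescence (Steady-Glo, 30 min RT) in AREc32_Fluc cells after 24 hr compound exposure at 37 deg C, 5% CO2; cells seeded overnight at 1000/well in OPTI-MEM, 5% FBS.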
D3 antag = D3 dopamine receptor (human) antagonism | 360,000 tested, 2.5% active | max response, negative = inhibition, % | P35462 | D3R cells, DiscoveRx beta-arrestin luminescence, antagonist mode; stronger effect = lower value; in the data active = max response below about -50%; inconclusive = no clear call, values can overlap the other calls; note: % is set by controls: 0 for no effect and ±100 for the full control effect
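Cells plated overnight at 1500 cells/well, then exposed to library compounds with dopamine controls for 90 minutes at 37 degrees C. DiscoveRx reagent added for 30–60 minutes at room temperature; luminescence read, quantitative HTS format.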
Glioma ERSR ind = inducers of ER stress response in human glioma cells; U87-MG GRP78 promoter luciferase reporter, 16 h; Potency, µM, inactives show top-dose activation, actives largely listed as activators; 420,000 tested, 0.02% active; note: potency is the fitted concentration of half-maximal effect; series mostly up to about 76 µM; % of control where 0% means no effect; nearly all actives have a fitted effect of over 35% in size
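Stably transfected U87-MG human glioma cells carrying a GRP78-based luminescent sensor were seeded at 1000 cells/well, pin-dosed with compounds and incubated 16 h. Luciferase reagent was then added, and end-point luminescence was read after 10 min at room temperature.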
The depositor's hits bear a star; ? = inconclusive; . = not tested or not shown. Compounds with a hit are over-represented: about 3% of the library has one in this group of screens. Unless noted, calls come from the whole dose curve; as a rule, active = well fitted curve in the direction sought with a large enough effect; inconclusive = small, poorly fitted or top-dose-only effect, or another doubt; inactive = no such curve, though single readings can be large; an effect the other way counts as inactive or inconclusive.

SMILES	D3 ag	Nrf2 ARE act	D3 antag	Glioma ERSR ind
Cc1cccc(C)c1OCc1nnc(SCC(=O)NCc2ccccc2)o1	38*	0%	12	-8%
Cc1ccc(S(=O)(=O)N2CCN(Cc3cc(Br)ccc3O)CC2)cc1	-14	5%	.	-2%
CO[C@H]1C[C@@H]2CC[C@@H](C)[C@@](O)(O2)C(=O)C(=O)N2CCCC[C@H]2C(=O)O[C@H]([C@H](C)C[C@@H]2CC[C@@H](OCCO)[C@H](OC)C2)CC(=O)[C@H](C)/C=C(\C)[C@@H](O)[C@@H](OC)C(=O)[C@H](C)C[C@H](C)/C=C/C=C/C=C/1C	-7	.	.	-4%
Cc1ccc(NC(=O)c2ccc(-n3cccn3)c([N+](=O)[O-])c2)cc1	-8	3%	-53*	1%
CN1CCN(C2=Nc3ccccc3Oc3ccc(Cl)cc32)CC1	-79	1%	-110*	-4%
Cc1nc(S(=O)(=O)N2CCN(c3ccc(Cl)cc3)CC2)cn1C	-2	-1%	.	-3%
CCOC(=O)c1ccc(-c2ccc(/C=N/NC(=O)CN(c3ccccc3Cl)S(C)(=O)=O)o2)cc1	44*	0%	53	-1%
CCOC(=O)N1CCC(Nc2c(Nc3ccc(C)c(C)c3)c(=O)c2=O)CC1	-68	0%	-71*	2%
O=C(OCc1nnc(-c2ccccc2)o1)c1ccc(Br)o1	5	-1%	5	-2%
CCN1CCN(CCCNC(=O)c2cc3c(s2)-c2ccccc2OC3)CC1	-19	0%	?	-2%
CCCOc1cccc(C2c3c(oc4ccccc4c3=O)C(=O)N2c2nncs2)c1 (configuration not stated)	56*	2%	.	-1%
NC(=O)N1CCN(CCCN2c3ccccc3Sc3cc(Cl)ccc32)CC1	-7	-1%	-69*	-3%
COc1ccc(C2NC(=O)NC(c3ccccc3)=C2c2nc3ccccc3s2)cc1 (configuration not stated)	9	0%	7	-3%
Nc1c(C(=O)c2ccc(Br)s2)oc2ccccc12	-1	3.2µM*	9	-4%
COc1ccc(OC)c(/C=C/c2sc3ccccc3[n+]2C)c1	.	.	.	-2%
COc1ccc(C)cc1N=Nc1ccc(O)c2ncccc12	-21	6%	-117*	-4%
Fc1ccccc1-c1nc(-c2ccccc2)no1	-4	?	-2	-6%
Cc1ccc(-c2cc(C(=O)N3CCN(S(=O)(=O)c4ccc(Br)cc4)CC3)[nH]n2)cc1C	2	-1%	.	-2%
O=C(NC(=S)Nc1cccnc1Cl)c1ccco1	-3	13µM*	-14	-2%
Cc1cccc2c(/C=C/c3ccc(N(C)C)cc3)ccnc12	.	.	.	-7%
CCCCCCCCN1[C@@H](CC(=O)O)c2cc(C(F)(F)F)ccc2S1(=O)=O	13	?	5	?
C=C1C(=O)C23C(O)C1CCC2C12CCCC(C)(COC(C)=O)C1C(O)C3(O)OC2 (configuration not stated)	-13	-4%	-95*	-14%
COc1ccc(Nc2nc(-c3cccs3)cs2)c(OC)c1	-5	1%	-51*	5%
CC(=O)N(C1=C(N2CCOCC2)C(=O)c2ccccc2C1=O)c1ccc(C(=O)O)cc1	-5	-3%	16	-13%
Cc1ccc(O)c(NC(=S)NC(=O)/C=C/c2ccco2)c1	-7	7%	-21	1%
SMILES	D3 ag	Nrf2 ARE act	D3 antag	Glioma ERSR ind
CC(=O)NC1=C(C#N)CCC1	.	.	.	-3%
O=C(CN1CCC(n2nnc3cc(F)ccc32)CC1)NCCc1nc2ccccc2[nH]1	-34	0%	-65*	-6%
CSc1ccc(/C=C2\C=Cc3cc([N+](=O)[O-])ccc32)cc1	.	.	.	-2%
C=CC(C)(C)c1c2occc2c(O)c2ccc(=O)oc12	-5	-1%	16	2%
COC(=O)C1CCN(Cc2ccc(C)cc2)CC1	0	0%	?	-4%
O=c1[nH]c(CN2CCN(c3ccccc3)CC2)nc2scc(-c3ccccc3)c12	108*	-1%	-5	-4%
CN1CCN(c2nc(Nc3cccc(C(F)(F)F)c3)nc(N3CCOCC3)n2)CC1	-30	6%	-98*	-6%

From PubChem BioAssay
